Experimental data as given in PubChem BioAssay (NCATS).
Where “and” joins values, the source holds several entries; their conditions need not be identical. Equal values may be shown once. Inconclusive results are not listed. Calls of active or inactive are those of the source. The call rests on the fitted dose curve; in most records, active means well fitted inhibition curve with a large enough effect; inconclusive means small, poorly fitted or top-dose-only effect; inactive means flat fitted curve, though single readings scatter.

Key:
CRL-7250 = normal cell line; experiment: Cytotoxic Profiling of Annotated Libraries Using Quantitative High-Throughput Screening (AID 1296008); settings: Five cell lines viability, CellTiter-Glo ATP luminescence, 48-72 h; max response: active compounds read low; further: potency means the concentration at half of the fitted maximal effect; on max response: on the % scale 0 is the no-effect control and ±100 the full control effect
Outline: (§1)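 Cells exposed to compounds for 48 or 72 hr at 37 degrees Celsius. Viability read as ATP-coupled luminescence with CellTiter-Glo after 10 min at room temperature.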

HaCat [1] = experiment: as above; settings: Five cell lines viability, CellTiter-Glo ATP luminescence, 48-72 h; max response: active compounds read low
Outline: as §1

KB-3-1 = experiment: as above; settings: Five cell lines viability, CellTiter-Glo ATP luminescence, 48-72 h; max response: active compounds read low
Outline: as §1

NIH3T3 = experiment: as above; settings: Five cell lines viability, CellTiter-Glo ATP luminescence, 48-72 h; max response: active compounds read low
Outline: as §1

TAB113 = experiment: qHTS profiling for inhibitors of Plasmodium falciparum proliferation (AID 504749); further: potency means the concentration at half of the fitted maximal effect; settings: P. falciparum in erythrocytes, SYBR Green DNA, 72 h; series mostly up to 28.7 µM
Outline: (§2)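 Readout was DNA-dye fluorescence from lysed cultures, ex 485/em 535 nm. Parasitized red cells had grown 72 h with compound; data scaled between 0.29 uM artemisinin and DMSO wells and corrected using vehicle-only plates.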

HEK293 = experiment: Cytotoxic Profiling of Annotated Libraries Using Quantitative High-Throughput Screening (AID 1296008); settings: Five cell lines viability, CellTiter-Glo ATP luminescence, 48-72 h; max response: active compounds read low; further: potency means the concentration at half of the fitted maximal effect; on max response: on the % scale 0 is the no-effect control and ±100 the full control effect
Outline: as §1

TAB165 = experiment: qHTS profiling for inhibitors of Plasmodium falciparum proliferation (AID 504749); further: potency means the concentration at half of the fitted maximal effect; settings: P. falciparum in erythrocytes, SYBR Green DNA, 72 h; series mostly up to 28.7 µM
Outline: as §2

W2 = experiment: as above; settings: P. falciparum in erythrocytes, SYBR Green DNA, 72 h; series mostly up to 28.7 µM
Outline: as §2

HACAT [2] = experiment: qHTS assay to identify novel small-molecules to repurpose for Merkel cell carcinoma treatment (AID 1296009); settings: MCC and control cell lines, CellTiter-Glo viability, 72 h; at 44.8 µM (top of the series) unless noted
Outline: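 Cells were incubated with compound for 72 hr at 37 degree celsius before CellTiter-Glo addition. Luminescence was normalized with no-cell wells as full cytotoxicity and DMSO as baseline.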
Further: nearly all actives have a fitted effect of over 60% in size.

O=C1[C@H](CC[C@H](O)c2ccc(F)cc2)[C@@H](c2ccc(O)cc2)N1c1ccc(F)cc1
inactive: max response (CRL-7250) 1.5% | outcome (CRL-7250) | max response (HaCat [1]) -6.94% and -19.1% | max response (KB-3-1) -8.72% and 5.64% | max response (NIH3T3) -18.6% and -29.1%

COc1ccc(C(=O)c2ccccc2O)c(O)c1
inactive: Potency (TAB113) | outcome (CRL-7250) | max response (HEK293) -10.9% | max response (HaCat [1]) 4.59% | max response (KB-3-1) -2.05% | max response (NIH3T3) 1.03%

CCN1CCN(C(=O)N[C@@H](C(=O)N[C@@H]2C(=O)N3C(C(=O)O)=C(CSc4nnnn4C)CS[C@H]23)c2ccc(O)cc2)C(=O)C1=O
inactive: max response (CRL-7250) 3.23% | max response (HEK293) -4.75% | max response (HaCat [1]) -2.57% | max response (KB-3-1) -4.94% | max response (NIH3T3) -3.36%

Nc1nc(Cl)nc2c1ncn2[C@@H]1O[C@H](CO)[C@@H](O)[C@@H]1F
active: Potency (CRL-7250) 596 nM | Potency (HEK293) 1500 nM | Potency (HaCat [1]) 1060 nM | Potency (NIH3T3) 1190 nM
inactive: max response (KB-3-1) 2.36%

CC(=O)OCC1=C(C(=O)O)N2C(=O)[C@@H](NC(=O)CSc3ccncc3)[C@H]2SC1
inactive: max response (CRL-7250) -1.6% | max response (HEK293) 4.22% | max response (HaCat [1]) 0.118% | max response (KB-3-1) 2.34% | max response (NIH3T3) 1.18%

COc1cc([C@H]2Oc3cc([C@H]4Oc5cc(O)cc(O)c5C(=O)[C@@H]4O)ccc3O[C@@H]2CO)ccc1O
inactive: outcome (CRL-7250) | max response (HEK293) -17.6% | max response (HaCat [1]) -5.16% | max response (KB-3-1) 47.9%

O=C1C(CCS(=O)c2ccccc2)C(=O)N(c2ccccc2)N1c1ccccc1 (centres undefined)
inactive: Potency (TAB113) | Potency (TAB165) | Potency (W2) | max response (CRL-7250) -1.85% | max response (HEK293) -3.91% | outcome (HaCat [1]) | max response (KB-3-1) 4.22% | max response (NIH3T3) -2.37% | outcome (HACAT [2])

Cc1cc(-c2ccccc2)nnc1NCCN1CCOCC1
inactive: Potency (TAB113) | Potency (TAB165) | max response (CRL-7250) -17.2% | max response (HEK293) 1.05% | max response (HaCat [1]) -33.8% | max response (KB-3-1) -13.9% | max response (NIH3T3) -3.42%

NCCNC(=O)c1ccc(Cl)cn1
inactive: Potency (TAB113) | Potency (TAB165) | Potency (W2) | outcome (CRL-7250) | max response (HEK293) -1.7% | outcome (HaCat [1]) | max response (KB-3-1) -16.4% | max response (NIH3T3) 2.21% | outcome (HACAT [2])

CC1(COc2ccc(CC3SC(=O)NC3=O)cc2)CCCCC1 (centres undefined)
inactive: Potency (TAB113) | Potency (TAB165) | Potency (W2) | outcome (CRL-7250) | max response (HEK293) 0.676% | outcome (HaCat [1]) | max response (KB-3-1) -1.45% | outcome (NIH3T3) | outcome (HACAT [2])

O=[N+]([O-])c1cccc(S(=O)(=O)NCCNS(=O)(=O)c2cccc([N+](=O)[O-])c2)c1
inactive: Potency (TAB113) | outcome (CRL-7250) | max response (HEK293) -16% | max response (HaCat [1]) 0.408% | max response (KB-3-1) 2.2% | max response (NIH3T3) -4.18%

C[N+]12CCC(CC1)C(OC(=O)C(O)(c1ccccc1)c1ccccc1)C2 (centres undefined)
inactive: max response (CRL-7250) 3.27% | max response (HEK293) -6.95% | max response (HaCat [1]) -16.2% | max response (KB-3-1) 1.71% | max response (NIH3T3) 0.982%

CC(O)Cn1cnc2c1c(=O)n(C)c(=O)n2C (centres undefined)
inactive: max response (CRL-7250) 2.85% | max response (HEK293) 1.15% | max response (HaCat [1]) -17.4% | max response (KB-3-1) 13.1% | max response (NIH3T3) -9.57%

N[C@H](C(=O)O)[C@@H](O)c1ccc(O)c(O)c1
inactive: outcome (CRL-7250) | max response (HEK293) -0.734% | max response (HaCat [1]) 1.85% | max response (KB-3-1) -1.88% | max response (NIH3T3) 0.856%

Cc1cc(C)cc(OCC2CNC(=O)O2)c1 (centres undefined)
inactive: Potency (TAB113) | Potency (TAB165) | max response (CRL-7250) 2.93% | max response (HEK293) 3.06% | max response (HaCat [1]) -13.4% | max response (KB-3-1) 2.21% | max response (NIH3T3) 0.518%

CCOCCn1c(N2CCCN(C)CC2)nc2ccccc21
active: Potency (W2) 4780 nM
inactive: Potency (TAB113) | Potency (TAB165) | max response (CRL-7250) -16.3% | max response (HEK293) -5.73% | max response (HaCat [1]) 1.76% | max response (KB-3-1) -16.6% | max response (NIH3T3) -0.586%

CCOC(=O)c1ccc(N)cc1
inactive: Potency (TAB113) | Potency (TAB165) | Potency (W2) | max response (CRL-7250) -8.72% | max response (HEK293) -24% | max response (HaCat [1]) -25.3% | max response (KB-3-1) 1.36% | max response (NIH3T3) -0.465%

CC[C@H](c1ccc(O)cc1)[C@@H](CC)c1ccc(O)cc1
inactive: Potency (TAB113) | Potency (TAB165) | Potency (W2) | max response (CRL-7250) 3.93% | max response (HEK293) -17.5% | max response (HaCat [1]) 0.0962% | max response (KB-3-1) 5.55% | max response (NIH3T3) 4.6%

CCCCCCCCCCCCCC(=O)OC(C)C
inactive: Potency (TAB113) | Potency (TAB165) | Potency (W2) | max response (CRL-7250) -4.95% | max response (HEK293) -0.105% | max response (HaCat [1]) -4.71% | max response (KB-3-1) -19% | max response (NIH3T3) 2.35%

CCCCCCCCCCCCCCCCO
inactive: Potency (TAB113) | Potency (TAB165) | Potency (W2) | max response (CRL-7250) -12.4% | max response (HEK293) 1.14% | max response (HaCat [1]) -1.51% | max response (KB-3-1) 19% | max response (NIH3T3) -5.1%

CCN(CC)CCNC(=O)c1cc(Br)c(N)cc1OC
inactive: Potency (TAB113) | Potency (TAB165) | max response (CRL-7250) 3.66% | max response (HEK293) -7.62% | max response (HaCat [1]) -11.9% | max response (KB-3-1) -23.2% | max response (NIH3T3) -9.42%
